From PubChem BioAssay (NCATS)
Records with an inconclusive call do not appear. Where a call stands in place of a potency, no number is given. The source made the active and inactive calls. The call rests on the fitted dose curve; in most records, active means well fitted curve in the direction sought with a large enough effect; inconclusive means small, poorly fitted or top-dose-only effect, or another doubt; inactive means no such curve, though single readings can be large; an effect the other way counts as inactive or inconclusive.

Experiment: HepG2 cells viability qHTS for Zika virus inhibitors (AID 1347168)
Details: Zika counter-screen; series mostly up to 45.9 µM
In short: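 qHTS titration; 24-48 h compound exposure, 37 degrees C/5% CO2; DMEM, 4% FBS; CellTiter Glo ATP luminescence.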

Structure (SMILES) | outcome
S=c1[nH]c(-c2ccccc2)cn1-c1ccccc1 | inactive
COc1ccc(/C=C/c2nc(NCCCN(C)C)c3ccccc3n2)cc1 | inactive
Cn1c(=O)c2[nH]c(-c3ccccc3)nc2n(C)c1=O | inactive
CN1CCN(c2cc3c(nn2)Oc2ccccc2N3C)CC1 | inactive
Cc1ccccc1CNc1ncnc2c1ncn2C1OC(CO)C(O)C1O (stereo unspecified) | inactive
NC(=O)C(=O)O | inactive
Oc1cc2c(cc1O)CN(C(=S)NCCc1ccc(Cl)cc1)CCC2 | inactive
CCCCN(CC)c1nc(C)nc2c1c(C)cn2-c1c(C)cc(C)cc1C | inactive

Experiment: Tertiary RLuc qRT-PCR qHTS assay for Zika virus inhibitors (AID 1347169); further: nearly all actives have a fitted effect of over 55% in size; further: potency means the concentration at half of the fitted maximal effect
Details: infected Vero cells, reporter luminescence, 48-72 h; series mostly up to 45.9 µM
In short: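 Luminescence read-out: live-cell Renilla luciferase substrate applied to infected Vero cells, signal measured after 1-1.5 hrs. Cells had received compound before ZIKV-RLuc (Cambodian strain, MOI 1-2) infection and were incubated 48-72 hrs at 37 degrees C.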

Structure (SMILES) | Potency
S=c1[nH]c(-c2ccccc2)cn1-c1ccccc1 | inactive
O=C(Nc1cccc(C(=O)Nc2ccc(S(=O)(=O)O)c3cc(S(=O)(=O)O)cc(S(=O)(=O)O)c23)c1)Nc1cccc(C(=O)Nc2ccc(S(=O)(=O)O)c3cc(S(=O)(=O)O)cc(S(=O)(=O)O)c23)c1 | inactive
Cn1c(=O)c2[nH]c(-c3ccccc3)nc2n(C)c1=O | inactive
CN1CCN(c2cc3c(nn2)Oc2ccccc2N3C)CC1 | inactive
Cc1ccccc1CNc1ncnc2c1ncn2C1OC(CO)C(O)C1O (stereo unspecified) | inactive
NC(=O)C(=O)O | inactive
Oc1cc2c(cc1O)CN(C(=S)NCCc1ccc(Cl)cc1)CCC2 | 13.1 µM (active)
CC[C@@H](C)[C@H]1O[C@]2(CC[C@H]1C)C[C@@H]1C[C@@H](CC=C(C)[C@@H](O[C@H]3C[C@H](OC)[C@@H](O[C@H]4C[C@H](OC)[C@@H](O)[C@H](C)O4)[C@H](C)O3)[C@@H](C)C=CC=C3CO[C@@H]4[C@H](O)C(C)=C[C@@H](C(=O)O1)[C@]34O)O2 | 3.7 µM (active)
